# Data: ChEMBL document CHEMBL1961873, “Compounds: GSK PKIS; Assays: Nanosyn kinase panel” (2012)
# Legend:
# [1] = target: Calcium/calmodulin-dependent protein kinase type II subunit alpha (Homo sapiens) (UniProt Q9UQM7); conditions: at 1 µM;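 note: reported value is a mean percent inhibition of CAMK2A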
# [2] = target: Calcium/calmodulin-dependent protein kinase type II subunit delta (Homo sapiens) (UniProt Q13557); conditions: at 0.1 µM
# [3] = target: Calcium/calmodulin-dependent protein kinase type II subunit delta (Homo sapiens) (UniProt Q13557); conditions: at 1 µM
# [4] = target: T1, Calcium/calmodulin-dependent protein kinase type IV (Homo sapiens) (UniProt Q16566); conditions: at 0.1 µM
# T1 sequence (whole entry): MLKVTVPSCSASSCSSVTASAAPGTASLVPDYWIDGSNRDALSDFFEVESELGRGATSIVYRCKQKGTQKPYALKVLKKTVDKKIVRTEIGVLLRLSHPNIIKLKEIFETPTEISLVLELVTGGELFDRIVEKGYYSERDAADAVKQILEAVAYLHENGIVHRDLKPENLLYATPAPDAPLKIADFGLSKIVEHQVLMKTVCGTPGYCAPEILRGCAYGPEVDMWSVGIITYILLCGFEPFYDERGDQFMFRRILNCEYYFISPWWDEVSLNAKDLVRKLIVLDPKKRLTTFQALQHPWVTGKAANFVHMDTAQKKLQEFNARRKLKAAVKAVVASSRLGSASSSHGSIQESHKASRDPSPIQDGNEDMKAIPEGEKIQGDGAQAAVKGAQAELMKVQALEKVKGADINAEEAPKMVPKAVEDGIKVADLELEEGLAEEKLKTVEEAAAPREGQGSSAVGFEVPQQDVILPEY
# [5] = target: T1, Calcium/calmodulin-dependent protein kinase type IV (Homo sapiens); conditions: at 1 µM
# [6] = target: T2, Serine/threonine-protein kinase Chk1 (Homo sapiens) (UniProt O14757); conditions: at 0.1 µM
# T2 sequence (whole entry): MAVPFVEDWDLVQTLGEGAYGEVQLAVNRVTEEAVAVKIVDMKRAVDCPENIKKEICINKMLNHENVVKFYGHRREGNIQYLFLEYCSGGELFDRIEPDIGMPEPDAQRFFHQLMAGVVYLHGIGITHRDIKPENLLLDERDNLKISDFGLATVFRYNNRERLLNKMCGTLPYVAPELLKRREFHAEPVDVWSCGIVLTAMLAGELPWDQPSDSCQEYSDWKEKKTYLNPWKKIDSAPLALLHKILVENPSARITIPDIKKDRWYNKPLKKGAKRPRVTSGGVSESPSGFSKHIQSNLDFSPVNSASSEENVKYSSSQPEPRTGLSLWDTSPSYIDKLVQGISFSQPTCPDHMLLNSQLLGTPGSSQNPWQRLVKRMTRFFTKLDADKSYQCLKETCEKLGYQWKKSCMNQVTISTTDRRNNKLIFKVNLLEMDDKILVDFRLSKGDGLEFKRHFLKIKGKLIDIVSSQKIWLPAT
# [7] = target: T2, Serine/threonine-protein kinase Chk1 (Homo sapiens); conditions: at 1 µM
# [8] = target: Serine/threonine-protein kinase Chk2 (Homo sapiens) (UniProt O96017); conditions: at 0.1 µM
# [9] = target: Serine/threonine-protein kinase Chk2 (Homo sapiens) (UniProt O96017); conditions: at 1 µM
# [10] = target: Death-associated protein kinase 1 (Homo sapiens) (UniProt P53355); conditions: at 0.1 µM
# [11] = target: Death-associated protein kinase 1 (Homo sapiens) (UniProt P53355); conditions: at 1 µM
# [12] = target: T3, Serine/threonine-protein kinase DCLK2 (Homo sapiens) (UniProt Q8N568); conditions: at 0.1 µM
# T3 sequence (whole entry): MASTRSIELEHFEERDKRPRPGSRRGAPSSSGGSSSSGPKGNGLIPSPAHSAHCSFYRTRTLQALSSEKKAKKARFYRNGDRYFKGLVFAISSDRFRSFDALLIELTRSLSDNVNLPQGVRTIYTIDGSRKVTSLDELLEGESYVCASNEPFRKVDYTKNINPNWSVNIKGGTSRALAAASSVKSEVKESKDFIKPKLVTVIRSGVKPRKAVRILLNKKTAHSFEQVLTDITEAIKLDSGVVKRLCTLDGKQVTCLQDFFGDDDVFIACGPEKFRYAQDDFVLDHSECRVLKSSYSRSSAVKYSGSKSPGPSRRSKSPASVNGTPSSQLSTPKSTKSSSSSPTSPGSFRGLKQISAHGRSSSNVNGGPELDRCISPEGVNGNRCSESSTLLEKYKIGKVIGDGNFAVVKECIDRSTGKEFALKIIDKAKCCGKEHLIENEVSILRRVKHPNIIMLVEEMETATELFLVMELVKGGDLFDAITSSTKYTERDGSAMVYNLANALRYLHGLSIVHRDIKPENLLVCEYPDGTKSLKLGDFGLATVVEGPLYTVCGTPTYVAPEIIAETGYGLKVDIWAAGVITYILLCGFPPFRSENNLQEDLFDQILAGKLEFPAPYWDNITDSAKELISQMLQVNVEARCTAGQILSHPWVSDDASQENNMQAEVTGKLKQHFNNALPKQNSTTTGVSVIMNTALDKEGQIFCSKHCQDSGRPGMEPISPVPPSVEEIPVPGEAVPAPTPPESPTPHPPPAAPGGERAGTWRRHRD
# [13] = target: T3, Serine/threonine-protein kinase DCLK2 (Homo sapiens); conditions: at 1 µM
# [14] = target: MAP kinase-activated protein kinase 2 (Homo sapiens) (UniProt P49137); conditions: at 0.1 µM
# [15] = target: MAP kinase-activated protein kinase 2 (Homo sapiens) (UniProt P49137); conditions: at 1 µM
# [16] = target: MAP kinase-activated protein kinase 3 (Homo sapiens) (UniProt Q16644); conditions: at 0.1 µM
# [17] = target: MAP kinase-activated protein kinase 3 (Homo sapiens) (UniProt Q16644); conditions: at 1 µM
# [18] = target: Serine/threonine-protein kinase MARK1 (Homo sapiens) (UniProt Q9P0L2); conditions: at 0.1 µM
# [19] = target: Serine/threonine-protein kinase MARK1 (Homo sapiens) (UniProt Q9P0L2); conditions: at 1 µM
# [20] = target: MAP/microtubule affinity-regulating kinase 3 (Homo sapiens) (UniProt P27448); conditions: at 0.1 µM;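 note: mean percent inhibition of MARK3 kinase activity, measured within the GSK PKIS screening panel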
# MAP/microtubule affinity-regulating kinase 3 (Homo sapiens), sequence (P27448 whole entry, looked up): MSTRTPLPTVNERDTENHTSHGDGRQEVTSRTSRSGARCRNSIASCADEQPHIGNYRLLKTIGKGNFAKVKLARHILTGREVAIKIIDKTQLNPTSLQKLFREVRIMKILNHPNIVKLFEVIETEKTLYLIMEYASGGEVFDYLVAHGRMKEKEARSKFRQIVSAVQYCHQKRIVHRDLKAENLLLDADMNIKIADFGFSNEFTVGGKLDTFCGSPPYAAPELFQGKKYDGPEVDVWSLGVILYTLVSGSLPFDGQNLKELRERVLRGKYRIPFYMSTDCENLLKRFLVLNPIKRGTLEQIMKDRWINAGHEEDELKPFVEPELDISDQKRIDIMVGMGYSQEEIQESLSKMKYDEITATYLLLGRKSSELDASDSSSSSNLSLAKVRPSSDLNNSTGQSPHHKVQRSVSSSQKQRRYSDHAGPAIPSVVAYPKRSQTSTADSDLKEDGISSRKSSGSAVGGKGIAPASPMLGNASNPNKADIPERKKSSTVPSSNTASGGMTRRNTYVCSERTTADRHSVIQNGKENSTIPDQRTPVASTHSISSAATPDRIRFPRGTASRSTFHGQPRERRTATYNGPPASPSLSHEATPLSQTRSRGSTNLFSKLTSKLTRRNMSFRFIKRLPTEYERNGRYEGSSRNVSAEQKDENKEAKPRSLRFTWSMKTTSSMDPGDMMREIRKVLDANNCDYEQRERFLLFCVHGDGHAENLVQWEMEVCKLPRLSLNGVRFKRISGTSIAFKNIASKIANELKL
# Calcium/calmodulin-dependent protein kinase type II subunit alpha (Homo sapiens), sequence (Q9UQM7 whole entry): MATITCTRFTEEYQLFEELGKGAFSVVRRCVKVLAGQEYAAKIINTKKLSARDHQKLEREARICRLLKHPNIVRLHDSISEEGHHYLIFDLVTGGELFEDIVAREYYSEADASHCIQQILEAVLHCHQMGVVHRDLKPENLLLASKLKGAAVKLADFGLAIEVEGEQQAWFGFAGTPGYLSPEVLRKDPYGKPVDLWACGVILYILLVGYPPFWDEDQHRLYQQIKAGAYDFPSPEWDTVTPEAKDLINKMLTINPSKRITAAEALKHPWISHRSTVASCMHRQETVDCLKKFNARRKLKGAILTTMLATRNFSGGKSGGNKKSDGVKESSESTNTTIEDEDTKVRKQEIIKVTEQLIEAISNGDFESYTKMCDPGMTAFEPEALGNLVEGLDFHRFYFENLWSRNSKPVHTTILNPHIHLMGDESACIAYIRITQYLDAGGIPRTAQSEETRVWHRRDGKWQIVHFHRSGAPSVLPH
# Calcium/calmodulin-dependent protein kinase type II subunit delta (Homo sapiens), sequence (Q13557 whole entry): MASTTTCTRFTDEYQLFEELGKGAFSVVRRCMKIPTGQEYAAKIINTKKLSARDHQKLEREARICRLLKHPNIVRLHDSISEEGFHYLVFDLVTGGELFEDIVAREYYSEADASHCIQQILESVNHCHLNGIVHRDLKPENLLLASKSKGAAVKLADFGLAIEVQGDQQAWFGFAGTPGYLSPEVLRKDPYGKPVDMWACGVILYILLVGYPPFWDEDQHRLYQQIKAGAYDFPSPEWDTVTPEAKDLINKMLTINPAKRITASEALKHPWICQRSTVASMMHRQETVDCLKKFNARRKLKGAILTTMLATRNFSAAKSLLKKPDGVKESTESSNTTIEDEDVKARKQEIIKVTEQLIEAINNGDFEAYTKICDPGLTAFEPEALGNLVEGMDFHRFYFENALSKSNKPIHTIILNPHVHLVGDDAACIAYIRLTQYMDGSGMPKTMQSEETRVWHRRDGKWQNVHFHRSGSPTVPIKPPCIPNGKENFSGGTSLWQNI
# Death-associated protein kinase 1 (Homo sapiens), sequence (P53355 whole entry, looked up): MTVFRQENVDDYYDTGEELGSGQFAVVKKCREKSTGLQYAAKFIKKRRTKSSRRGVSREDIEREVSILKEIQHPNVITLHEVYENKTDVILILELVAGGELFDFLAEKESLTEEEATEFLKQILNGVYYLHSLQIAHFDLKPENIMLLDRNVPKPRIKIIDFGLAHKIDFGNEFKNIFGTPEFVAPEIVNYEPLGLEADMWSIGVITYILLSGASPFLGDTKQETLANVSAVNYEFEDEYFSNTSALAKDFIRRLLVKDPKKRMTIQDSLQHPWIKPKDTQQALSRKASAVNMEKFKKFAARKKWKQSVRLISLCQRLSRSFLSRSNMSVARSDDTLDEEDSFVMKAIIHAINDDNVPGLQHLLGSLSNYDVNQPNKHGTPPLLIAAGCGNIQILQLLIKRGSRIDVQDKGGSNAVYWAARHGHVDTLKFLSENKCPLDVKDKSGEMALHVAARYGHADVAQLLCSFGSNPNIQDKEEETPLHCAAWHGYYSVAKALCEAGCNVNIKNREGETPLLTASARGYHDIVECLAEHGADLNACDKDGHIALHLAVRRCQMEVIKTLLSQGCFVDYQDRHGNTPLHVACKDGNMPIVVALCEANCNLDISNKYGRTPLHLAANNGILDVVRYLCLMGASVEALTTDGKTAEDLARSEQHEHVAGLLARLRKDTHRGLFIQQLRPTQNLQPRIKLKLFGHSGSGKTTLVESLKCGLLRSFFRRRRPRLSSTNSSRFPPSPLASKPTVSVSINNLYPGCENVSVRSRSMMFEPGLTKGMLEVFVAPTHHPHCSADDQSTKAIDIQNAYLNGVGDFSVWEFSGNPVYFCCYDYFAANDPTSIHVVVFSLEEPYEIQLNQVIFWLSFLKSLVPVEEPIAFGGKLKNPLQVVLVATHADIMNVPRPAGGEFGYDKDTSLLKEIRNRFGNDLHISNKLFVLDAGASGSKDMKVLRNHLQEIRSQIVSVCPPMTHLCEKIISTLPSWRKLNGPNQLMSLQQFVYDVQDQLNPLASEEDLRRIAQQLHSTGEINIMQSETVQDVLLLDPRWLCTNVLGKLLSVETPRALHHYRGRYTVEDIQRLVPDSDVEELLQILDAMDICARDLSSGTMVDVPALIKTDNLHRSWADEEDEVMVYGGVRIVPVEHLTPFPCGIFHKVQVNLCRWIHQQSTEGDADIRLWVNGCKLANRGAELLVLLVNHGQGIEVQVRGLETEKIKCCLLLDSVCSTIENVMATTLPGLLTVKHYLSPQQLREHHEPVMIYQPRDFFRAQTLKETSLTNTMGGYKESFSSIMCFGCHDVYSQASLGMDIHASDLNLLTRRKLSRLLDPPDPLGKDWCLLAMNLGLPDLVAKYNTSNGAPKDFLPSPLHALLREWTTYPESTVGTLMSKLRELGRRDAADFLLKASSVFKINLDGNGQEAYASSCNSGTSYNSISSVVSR
# Serine/threonine-protein kinase Chk2 (Homo sapiens), sequence (O96017 whole entry): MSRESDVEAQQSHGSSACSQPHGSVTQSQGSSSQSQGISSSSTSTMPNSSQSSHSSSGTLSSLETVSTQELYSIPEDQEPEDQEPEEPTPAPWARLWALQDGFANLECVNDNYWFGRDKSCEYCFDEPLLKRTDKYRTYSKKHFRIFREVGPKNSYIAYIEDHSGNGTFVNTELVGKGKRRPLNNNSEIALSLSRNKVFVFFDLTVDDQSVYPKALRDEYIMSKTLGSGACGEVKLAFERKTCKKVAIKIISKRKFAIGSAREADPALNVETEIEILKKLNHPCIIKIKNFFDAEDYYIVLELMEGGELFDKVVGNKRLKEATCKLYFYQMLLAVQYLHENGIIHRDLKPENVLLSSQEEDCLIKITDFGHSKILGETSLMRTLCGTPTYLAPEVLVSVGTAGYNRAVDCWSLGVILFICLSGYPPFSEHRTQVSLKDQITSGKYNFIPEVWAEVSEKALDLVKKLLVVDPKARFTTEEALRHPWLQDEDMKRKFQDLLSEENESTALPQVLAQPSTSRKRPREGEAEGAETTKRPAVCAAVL
# MAP kinase-activated protein kinase 2 (Homo sapiens), sequence (P49137 whole entry, looked up): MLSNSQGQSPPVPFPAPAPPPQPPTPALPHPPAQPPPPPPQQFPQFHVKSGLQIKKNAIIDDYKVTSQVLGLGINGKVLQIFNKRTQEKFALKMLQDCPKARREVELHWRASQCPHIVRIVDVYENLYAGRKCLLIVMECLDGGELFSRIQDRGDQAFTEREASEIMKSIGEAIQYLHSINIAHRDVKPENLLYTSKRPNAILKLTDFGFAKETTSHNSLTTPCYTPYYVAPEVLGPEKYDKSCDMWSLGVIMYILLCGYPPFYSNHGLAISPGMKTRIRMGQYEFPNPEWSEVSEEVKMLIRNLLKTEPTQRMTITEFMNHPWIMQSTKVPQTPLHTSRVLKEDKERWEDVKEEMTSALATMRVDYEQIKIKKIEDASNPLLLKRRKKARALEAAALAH
# MAP kinase-activated protein kinase 3 (Homo sapiens), sequence (Q16644 whole entry, looked up): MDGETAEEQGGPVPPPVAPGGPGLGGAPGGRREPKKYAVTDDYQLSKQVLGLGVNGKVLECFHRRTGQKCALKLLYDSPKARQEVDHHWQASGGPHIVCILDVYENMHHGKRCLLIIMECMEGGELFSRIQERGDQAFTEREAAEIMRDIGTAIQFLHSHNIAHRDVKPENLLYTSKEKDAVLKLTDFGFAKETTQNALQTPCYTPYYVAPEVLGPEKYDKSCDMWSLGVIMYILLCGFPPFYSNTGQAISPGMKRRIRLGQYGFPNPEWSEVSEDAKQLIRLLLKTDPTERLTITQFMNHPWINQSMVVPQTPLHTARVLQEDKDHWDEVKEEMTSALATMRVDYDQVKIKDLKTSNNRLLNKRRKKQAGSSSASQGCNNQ
Structure (SMILES),inhibition [1],inhibition [2],inhibition [3],inhibition [4],inhibition [5],inhibition [6],inhibition [7],inhibition [8],inhibition [9],inhibition [10],inhibition [11],inhibition [12],inhibition [13],inhibition [14],inhibition [15],inhibition [16],inhibition [17],inhibition [18],inhibition [19],inhibition [20]
CS(=O)(=O)CCNCc1cc(-c2cc3c(Nc4ccc(OCc5cccc(F)c5)c(Cl)c4)ncnc3s2)cs1,3.15%,4.55%,7.4%,-2.05%,2.64%,1.14%,4.23%,4.96%,11.2%,2.74%,-0.04%,0.09%,1.12%,2.75%,3.42%,3.37%,4.64%,-0.03%,3.02%,0.84%
O=C(Nc1n[nH]c2nc(-c3ccc(O)cc3)c(Br)cc12)C1CC1,8.39%,6.47%,20.1%,-0.14%,2.12%,8.74%,16.8%,2.09%,4.23%,5.9%,3.27%,0.9%,3.55%,2.43%,2.69%,4.49%,5.6%,3.94%,9.58%,3.96%
CS(=O)(=O)CCNCc1ccc(-c2ccc3ncnc(Nc4ccc(OCc5ccccc5)c(Br)c4)c3c2)o1,-1.77%,2.65%,3.02%,-1.3%,-2.06%,0.41%,1.92%,2.5%,2.92%,3.45%,2.27%,-2.49%,-1.71%,1.3%,0.14%,3.07%,2.03%,1.99%,1.61%,3.89%
C[C@@H](Oc1cc(-n2cnc3ccc(OCC4CCN(C)CC4)cc32)sc1C(N)=O)c1ccccc1Cl,12.8%,9.02%,38.1%,0.69%,3.44%,7.19%,10.4%,2.55%,6.43%,7.7%,9.2%,0.87%,4.91%,2.09%,4.06%,2.95%,3.34%,3.83%,24.3%,4.91%
Cc1ccc(C(=O)NC2CCC2)cc1-c1ccc(C(=O)NCC2CC2)cc1,2.38%,1.89%,1.44%,0.4%,0.59%,2.53%,2.39%,1.83%,3.06%,2.9%,4.36%,0.61%,4.16%,1.17%,0.94%,5.84%,18.9%,2.6%,1.46%,3.09%
CCc1cccc(CC)c1/C=C/c1cncc(C(=O)NC)c1,3.51%,2.92%,2.2%,1.05%,13.9%,3.68%,2.13%,1.58%,1.85%,2.61%,4.2%,1.1%,1.19%,0.82%,0.99%,4.47%,3.44%,2.28%,1.27%,3.86%
Clc1ccc(CNc2nccc(-c3cnn4ncccc34)n2)cc1,4.51%,2.06%,3.21%,1.93%,1.7%,2.84%,8.27%,4.34%,6.1%,9.28%,11.8%,-0.21%,-0.19%,3.88%,3.81%,7.41%,7.89%,1.55%,1.16%,0.99%
Fc1ccc(-c2ncn(C3CCNCC3)c2-c2ccnc(Oc3ccc(F)c(F)c3)n2)cc1,0.43%,1.91%,4.38%,-2.42%,-1.76%,-3.21%,5.61%,2.5%,2.87%,3.38%,2.08%,-3.27%,-1.37%,1.11%,0.66%,18.5%,31.3%,2.93%,4.99%,3.47%
O=C(Nc1n[nH]c2nc(-c3ccco3)ccc12)C1CC1,1.36%,2.25%,2.34%,2.75%,3.02%,1.37%,8.39%,4.66%,6.05%,7.38%,8.47%,-5.65%,-0.3%,3.08%,2.89%,7.07%,7.18%,-0.31%,0.25%,3.27%
O=C1Nc2ccc(I)cc2C1=Cc1cc(Br)c(O)c(Br)c1,7.25%,3.27%,9.08%,0.52%,4.99%,0.05%,-0.68%,4.44%,9.44%,1.46%,-4.68%,0.92%,1.91%,1.65%,4.08%,2.77%,3.75%,0.84%,2.09%,-0.57%
COc1cccc(-n2cnc3c(N/N=C/c4ccncc4)ncnc32)c1,1.18%,-1.07%,-1.61%,-2.88%,-5.3%,0.34%,0.31%,-0.94%,-0.32%,-0.67%,-2.81%,-3.07%,-0.03%,-0.39%,-0.48%,-0.9%,-2.07%,1.01%,6.09%,1.08%
